ALDH1A1 block = blocks purified human ALDH1A1 activity | Purified ALDH1A1, NADH fluorescence, propionaldehyde substrate | Potency, µM (highest dose often 75.3 µM), most hits filed as inhibitors | 220,000 compounds, 7.3% hits
HPGD inh = blocks human HPGD enzyme activity; P15428; purified HPGD, NADH fluorescence kinetic, PGE2 substrate; Potency, µM, actives largely listed as inhibitors; 150,000 compounds, 4.3% hits
Target sequence (P15428 whole entry, looked up): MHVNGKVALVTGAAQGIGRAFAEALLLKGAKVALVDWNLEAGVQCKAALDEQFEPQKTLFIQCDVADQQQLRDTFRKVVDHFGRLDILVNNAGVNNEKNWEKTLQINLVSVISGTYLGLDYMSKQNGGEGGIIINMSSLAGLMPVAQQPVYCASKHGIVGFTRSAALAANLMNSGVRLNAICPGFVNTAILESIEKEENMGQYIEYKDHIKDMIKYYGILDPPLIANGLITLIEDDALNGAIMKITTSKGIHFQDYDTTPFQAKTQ
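NADH formation kinetics: reaction with 30 uM PGE2 and 1 mM NAD+ (final), 20 nM enzyme, Tris-HCl pH 8 with Tween 20, after 15 min compound preincubation at room temperature. Fluorescence change, last versus first of five reads.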
JMJD2E inh = inhibitors of human JMJD2E histone demethylase. JMJD2E catalytic domain, FDH-coupled NADH fluorescence (FDH is formaldehyde dehydrogenase). Potency, µM (doses to about 57.1 µM), actives largely listed as inhibitors. 230,000 compounds, 1.6% hits; note: nearly all actives have a fitted effect of over 50% in size
Target sequence (B2RXH2 1-337 limits assumed): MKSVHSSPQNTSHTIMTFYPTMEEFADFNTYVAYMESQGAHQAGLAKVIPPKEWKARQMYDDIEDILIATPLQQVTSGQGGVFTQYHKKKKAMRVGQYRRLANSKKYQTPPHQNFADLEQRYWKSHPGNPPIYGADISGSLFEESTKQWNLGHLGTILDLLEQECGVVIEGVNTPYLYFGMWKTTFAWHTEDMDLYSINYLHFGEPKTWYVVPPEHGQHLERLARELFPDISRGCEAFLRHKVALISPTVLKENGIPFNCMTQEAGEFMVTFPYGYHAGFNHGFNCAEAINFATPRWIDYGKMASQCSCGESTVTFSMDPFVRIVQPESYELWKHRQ
PNC inhibitor = inhibitors of perinucleolar compartment assembly; PC3M PTB-GFP, PNC prevalence imaging, 16 h; active compounds read low; activity change (PNC), negative = inhibition, % at 10 µM; 140,000 compounds, 3.1% hits; AID 2417;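 active = readout at or below -70, meaning at least 70% loss of cells showing the perinucleolar compartment, a nuclear body marking cancer cells; inconclusive = readout between -30 and a set limit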
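Read-out is percentage of cells bearing a perinucleolar compartment, from automated 20x imaging of fixed, Hoechst-stained PC3M PTB-GFP cells. Cells were seeded 4 h, then exposed 16 h to compound (23 nl of library stock) in duplicate plates.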
Of the large screens only hits and unclear results are named; the others gave an inactive call. In the library only some 11% were active in any assay of this set; here they are far more common. Unless noted, calls come from the whole dose curve; as a rule, active = well fitted inhibition curve with a large enough effect (not every such curve was filed as active); inconclusive = small, poorly fitted or top-dose-only effect, or another doubt; inactive = no such curve, though single readings can be large or run the other way.

COc1ccc(C)cc1-n1nnnc1SCc1cn2ccsc2n1	ALDH1A1 block 14µM
CCOc1ccccc1Nc1nc(-c2sc(C)nc2C)cs1	ALDH1A1 block 20µM, JMJD2E inh inconclusive (no result: HPGD inh, PNC inhibitor)
CCOC(=O)c1cc(C#N)c(N2CCN(C(=O)c3ccccc3)CC2)nc1C(F)(F)F	ALDH1A1 block 13µM (no result: HPGD inh, PNC inhibitor)
CC(=O)c1ccc(Sc2nnnn2-c2ccccc2)c([N+](=O)[O-])c1	ALDH1A1 block 16µM
Brc1ccc(-c2nc(-c3ccncc3)no2)o1	PNC inhibitor -89.0
Cc1ccc(NC(=O)c2[nH]cnc2C(=O)NN)cc1	none (no result: HPGD inh, PNC inhibitor)
Cc1cc(C(=O)N/N=C/c2cn[nH]c2-c2ccccc2)cs1	PNC inhibitor -113.8
O=S(=O)(c1cccc2cccnc12)N1CCN(Cc2ccccc2)CC1	none (no result: HPGD inh, PNC inhibitor)
O=C(NC(=O)N1CCN(c2ccc(F)cc2)CC1)c1ccccc1	PNC inhibitor inconclusive
S=C(Cc1cccnc1)N1CCOCC1	ALDH1A1 block 12.6µM, HPGD inh 22.4µM
C/C(=N\NC(=O)C(c1ccccc1)c1ccccc1)c1ccccn1	PNC inhibitor -80.6
CCCN1C(=O)/C(=N\OCC(=O)NCC(F)(F)F)c2ccccc21	ALDH1A1 block 1.3µM, JMJD2E inh inconclusive
CCOC(=O)c1ccc(Nc2sc(C(=O)c3cccc([N+](=O)[O-])c3)c(N)c2C#N)cc1	none (no result: HPGD inh, PNC inhibitor)
C=C(C)CSc1nnc2n(N)c(=O)c3ccccc3n12	none
O=S(=O)(c1ccccc1)c1nc(-c2ccccc2)oc1N1CCCCC1	ALDH1A1 block 0.447µM, HPGD inh inconclusive
COC(CNC(=O)c1ccc(N2CCC3(CC2)OCCO3)c([N+](=O)[O-])c1)OC	ALDH1A1 block 28µM
O=S(=O)(Nc1ccc(-n2cccc2)cc1)c1ccc(F)cc1	ALDH1A1 block 10µM (no result: HPGD inh, PNC inhibitor)
CCOC(=O)c1ccc(NC(=O)CSc2nc3sc(C(=O)O)c(C)c3c(=O)[nH]2)cc1	ALDH1A1 block 14µM (no result: HPGD inh, PNC inhibitor)
Cc1ccccc1C(=O)Nc1cccc(C(=O)N/N=C/c2cc(Cl)cc([N+](=O)[O-])c2O)c1	ALDH1A1 block 1.3µM (no result: HPGD inh, PNC inhibitor)
CCOC(=O)C1C(=O)OC2(CCCCC2)C1C(=O)OCC (centres undefined)	ALDH1A1 block inconclusive, PNC inhibitor inconclusive
[N-]=[N+]=CC(=O)CCCN1C(=O)c2ccccc2C1=O	ALDH1A1 block 10µM
O=C(Cc1ccccc1)N1CCN=C1SCc1ccc([N+](=O)[O-])cc1	PNC inhibitor -90.1 (no result: HPGD inh)
Cc1nc(N=Nc2cc(S(=O)(=O)O)c3cc([N+](=O)[O-])cc(S(=O)(=O)O)c3c2)c(COP(=O)(O)O)c(C=O)c1O	ALDH1A1 block inconclusive, HPGD inh inconclusive, JMJD2E inh 7.9µM (no result: PNC inhibitor)
COc1cc(OC)cc(-c2nc3ccccc3c(=O)n2OC(=O)c2ccc(Br)cc2)c1	JMJD2E inh inconclusive, PNC inhibitor -116
COc1ccc(S(=O)(=O)NC(C)(C)C)cc1-c1nnc2c3ccccc3c(C)nn12	none
CCCCN=C1CC(C)(C)CC(=O)/C1=C(/O)CCC	none (no result: ALDH1A1 block, HPGD inh, PNC inhibitor)
Cc1ccccc1NC(=O)CN1C(=O)S/C(=C\c2ccc(-c3cc(C(=O)O)ccc3C)o2)C1=O	ALDH1A1 block 28.2µM (no result: HPGD inh, PNC inhibitor)
O=C(NC(=S)NNC(=O)c1cc2ccccc2cc1O)c1ccco1	ALDH1A1 block inconclusive, JMJD2E inh 18µM (no result: HPGD inh, PNC inhibitor)
Cn1nnnc1SCC(=O)Nc1ccc2c(c1)OCO2	none (no result: HPGD inh, PNC inhibitor)
CS(=O)(=O)N1CCN(CC2CC3C=CC2C3)CC1 (centres undefined)	JMJD2E inh inconclusive, PNC inhibitor -89.4
CSC1=C(C#N)C(c2ccccc2Cl)C(C(C)=O)=C(C)N1 (centres undefined)	ALDH1A1 block inconclusive
Cc1nc(C)c(C(=O)Nc2ccc(Oc3ccccc3)cc2)o1	ALDH1A1 block 31.6µM, PNC inhibitor inconclusive
Cc1cc(Oc2ccc(=O)n(C)n2)nc(SCCOc2ccccc2)n1	none (no result: ALDH1A1 block, HPGD inh, PNC inhibitor)
CCOC(=O)CCN1CCN(C(=O)c2ccc(-n3c(=O)c(=O)[nH]c4ccccc43)cc2)CC1	ALDH1A1 block inconclusive (no result: JMJD2E inh, PNC inhibitor)
O=C(c1cc2ccccc2c(=O)o1)N1CCCCCC1	ALDH1A1 block inconclusive, HPGD inh 18µM
NNC(=O)c1nc[nH]c1C(=O)Nc1ccccn1	ALDH1A1 block 22.4µM (no result: HPGD inh, PNC inhibitor)
COc1ccccc1NS(=O)(=O)c1cc(NC(=O)c2ccncc2)ccc1N1CCCC1	ALDH1A1 block 11µM (no result: HPGD inh, PNC inhibitor)
CCCCc1cc2c(cn1)=C(OC(=O)c1ccco1)C(C)(OC(=O)CC)C(=O)C=2 (centres undefined)	ALDH1A1 block 2µM (no result: PNC inhibitor)
CCc1ccc(C2NC(=S)NC3=C2C(=O)CCC3)cc1 (centres undefined)	ALDH1A1 block inconclusive
O=C(NCCN1CCCC1)c1ccc(Cc2nc3ccccc3[nH]2)cc1	none (no result: JMJD2E inh, PNC inhibitor)
Cc1ccc(NC(=O)CSc2nnc(CN3CCOCC3)n2-c2ccccc2)cc1	ALDH1A1 block 3.2µM, PNC inhibitor inconclusive
O=C(N=Nc1ccc(NOC(=O)c2ccccc2Br)cc1)c1ccccc1O	ALDH1A1 block 22µM, JMJD2E inh inconclusive (no result: HPGD inh, PNC inhibitor)
C[C@@]12C=CC(=O)C=C1CC[C@@H]1[C@@H]2[C@H](O)C[C@]2(C)[C@@H]1CC[C@]2(O)C(=O)CO	none (no result: PNC inhibitor)
Cc1nc([N+](=O)[O-])c(N2CCN(C)CC2)n1Cc1ccccc1	PNC inhibitor -88.1
N#Cc1c(C(F)(F)F)cc(-c2ccccc2)nc1SCC(=O)Nc1sc2c(c1C#N)CCC2	none
COc1ccc(-c2nc(-c3ccccc3)nc(Cl)c2C#N)cc1	ALDH1A1 block inconclusive, HPGD inh inconclusive
CCCc1nn(C)c2c(=O)[nH]c(-c3ccccc3OCC)nc12	ALDH1A1 block inconclusive, HPGD inh inconclusive
O=C(CSCCO)Nc1ccccc1	none
COC(=O)c1ccccc1Oc1ccc(NC(=O)CCCl)cc1	none (no result: HPGD inh, PNC inhibitor)
Cc1ccc(OCC(=O)c2ccc(Cl)s2)c([N+](=O)[O-])n1	ALDH1A1 block 2.24µM, JMJD2E inh inconclusive (no result: HPGD inh, PNC inhibitor)
COc1ccc2cc(CN(Cc3cccs3)Cc3nnnn3Cc3ccccc3)c(=O)[nH]c2c1	ALDH1A1 block 2µM, JMJD2E inh inconclusive
COc1ccc(/C=N/NC(=O)c2cccc(NC(C)=O)c2)c(C(=O)O)c1OC	none (no result: HPGD inh, PNC inhibitor)
C=CCn1c(SCC(=O)N2CCc3ccccc3C2)nc2ccccc2c1=O	ALDH1A1 block 13µM
Cc1nnc(SCC(=O)N2CC(=O)Nc3ccccc32)s1	none (no result: HPGD inh, PNC inhibitor)
CCOC(=O)c1c(-c2ccc(OC)cc2)csc1/N=C/C1=C(O)CCCC1=O	ALDH1A1 block 2.24µM, PNC inhibitor inconclusive
O=C(CN1CCN(Cc2ccccc2)CC1)c1c[nH]c2ccccc12	ALDH1A1 block 25.1µM
O=c1cc(CSc2nnnn2-c2ccccc2)nc2scc(-c3ccccc3)n12	ALDH1A1 block 3.2µM, JMJD2E inh inconclusive, PNC inhibitor inconclusive
Cn1ccc(C(=O)NC(=S)N2CCSCC2)n1	ALDH1A1 block inconclusive (no result: HPGD inh, PNC inhibitor)
O=C(O)CC/C=C\CC[C@H]1[C@@H](N2CCCCC2)[C@@H](O)C[C@@H]1OCc1ccc(-c2ccccc2)cc1	none (no result: PNC inhibitor)
Cc1cc(/C=C2/NC(=S)NC2=O)c(C)n1-c1cccnc1	none (no result: HPGD inh, PNC inhibitor)

Assay outcomes deposited in PubChem BioAssay by National Center for Advancing Translational Sciences (NCATS).
